Experimental data reported in the supplement of paper PMC11732987, “Enantioselective OTUD7B fragment discovery through chemoproteomics screening and high-throughput optimisation” (Communications Chemistry, 2025).

How the values were obtained:
Experiment in all cases: log2 ratio of Biotin-Ahx-Ub-VS probe labelling (fragment/DMSO); higher = less target engagement (more negative = stronger competition), active = hit call of the paper (q ≤ 0.05, log2 ratio ≤ -1)
Details in all cases: compound concentration: 200 uM; treatment time: 3 h
USP9X = USP9X (UniProt Q93008)
Summary of the method: (§1)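 HEK293T lysate (495 µg per sample, in Tris/CHAPS/IGEPAL buffer with protease inhibitors) was exposed in triplicate for 3 h to fragment at 200 µM or to vehicle, then to Biotin-Ahx-Ub-VS at 0.5 µM final for 1 h. Labelled DUBs were enriched on NeutrAvidin, digested with LysC and trypsin, and analysed by diaPASEF LC-MS/MS. Spectronaut label-free quantities were normalised to the global median, and values are average log2 ratios of fragment over vehicle from an unpaired t-test. Only proteins with ≥2 unique peptides were used.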

UniProt O00487 = biological target: UniProt O00487
Summary of the method: as §1

UniProt O00507 = biological target: UniProt O00507
Summary of the method: as §1

UniProt P51784 = biological target: UniProt P51784
Summary of the method: as §1

UniProt Q5T2D3 = biological target: T1, UniProt Q5T2D3
T1 sequence (whole entry): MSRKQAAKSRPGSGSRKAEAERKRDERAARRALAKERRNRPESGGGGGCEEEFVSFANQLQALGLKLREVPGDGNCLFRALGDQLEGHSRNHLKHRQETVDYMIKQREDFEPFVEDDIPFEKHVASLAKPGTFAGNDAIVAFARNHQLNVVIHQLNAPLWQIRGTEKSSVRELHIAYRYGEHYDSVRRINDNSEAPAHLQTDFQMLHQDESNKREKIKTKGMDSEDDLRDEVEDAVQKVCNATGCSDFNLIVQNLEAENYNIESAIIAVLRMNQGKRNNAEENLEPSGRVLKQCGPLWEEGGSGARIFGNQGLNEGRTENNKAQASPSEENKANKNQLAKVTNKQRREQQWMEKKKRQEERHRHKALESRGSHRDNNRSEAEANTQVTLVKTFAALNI
Summary of the method: as §1

UniProt Q8TE49 = biological target: T2, UniProt Q8TE49
T2 sequence (whole entry): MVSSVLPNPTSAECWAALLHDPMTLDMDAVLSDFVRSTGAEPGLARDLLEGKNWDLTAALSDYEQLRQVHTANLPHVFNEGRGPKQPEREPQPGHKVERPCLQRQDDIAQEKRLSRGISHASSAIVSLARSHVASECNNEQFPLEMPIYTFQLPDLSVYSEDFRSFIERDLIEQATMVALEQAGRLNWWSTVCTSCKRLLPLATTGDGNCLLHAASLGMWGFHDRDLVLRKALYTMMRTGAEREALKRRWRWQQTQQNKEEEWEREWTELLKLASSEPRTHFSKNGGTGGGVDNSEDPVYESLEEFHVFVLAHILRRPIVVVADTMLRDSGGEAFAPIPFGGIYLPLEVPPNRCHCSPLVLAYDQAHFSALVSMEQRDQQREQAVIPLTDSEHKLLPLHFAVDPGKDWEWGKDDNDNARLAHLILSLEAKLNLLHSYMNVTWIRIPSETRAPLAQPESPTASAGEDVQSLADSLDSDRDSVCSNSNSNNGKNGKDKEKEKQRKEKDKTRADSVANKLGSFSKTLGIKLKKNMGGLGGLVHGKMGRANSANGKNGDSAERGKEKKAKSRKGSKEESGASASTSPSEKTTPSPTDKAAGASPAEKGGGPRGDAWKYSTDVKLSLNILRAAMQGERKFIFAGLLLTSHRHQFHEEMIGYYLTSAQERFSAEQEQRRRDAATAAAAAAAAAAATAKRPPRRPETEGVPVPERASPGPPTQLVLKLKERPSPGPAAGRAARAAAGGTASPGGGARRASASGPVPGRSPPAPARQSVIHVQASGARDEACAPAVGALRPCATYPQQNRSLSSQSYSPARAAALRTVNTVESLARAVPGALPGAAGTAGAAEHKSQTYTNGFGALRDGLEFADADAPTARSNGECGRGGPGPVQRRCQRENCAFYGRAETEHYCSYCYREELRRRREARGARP
Summary of the method: as §1

UniProt Q9P2H5 = biological target: T3, UniProt Q9P2H5
T3 sequence (whole entry): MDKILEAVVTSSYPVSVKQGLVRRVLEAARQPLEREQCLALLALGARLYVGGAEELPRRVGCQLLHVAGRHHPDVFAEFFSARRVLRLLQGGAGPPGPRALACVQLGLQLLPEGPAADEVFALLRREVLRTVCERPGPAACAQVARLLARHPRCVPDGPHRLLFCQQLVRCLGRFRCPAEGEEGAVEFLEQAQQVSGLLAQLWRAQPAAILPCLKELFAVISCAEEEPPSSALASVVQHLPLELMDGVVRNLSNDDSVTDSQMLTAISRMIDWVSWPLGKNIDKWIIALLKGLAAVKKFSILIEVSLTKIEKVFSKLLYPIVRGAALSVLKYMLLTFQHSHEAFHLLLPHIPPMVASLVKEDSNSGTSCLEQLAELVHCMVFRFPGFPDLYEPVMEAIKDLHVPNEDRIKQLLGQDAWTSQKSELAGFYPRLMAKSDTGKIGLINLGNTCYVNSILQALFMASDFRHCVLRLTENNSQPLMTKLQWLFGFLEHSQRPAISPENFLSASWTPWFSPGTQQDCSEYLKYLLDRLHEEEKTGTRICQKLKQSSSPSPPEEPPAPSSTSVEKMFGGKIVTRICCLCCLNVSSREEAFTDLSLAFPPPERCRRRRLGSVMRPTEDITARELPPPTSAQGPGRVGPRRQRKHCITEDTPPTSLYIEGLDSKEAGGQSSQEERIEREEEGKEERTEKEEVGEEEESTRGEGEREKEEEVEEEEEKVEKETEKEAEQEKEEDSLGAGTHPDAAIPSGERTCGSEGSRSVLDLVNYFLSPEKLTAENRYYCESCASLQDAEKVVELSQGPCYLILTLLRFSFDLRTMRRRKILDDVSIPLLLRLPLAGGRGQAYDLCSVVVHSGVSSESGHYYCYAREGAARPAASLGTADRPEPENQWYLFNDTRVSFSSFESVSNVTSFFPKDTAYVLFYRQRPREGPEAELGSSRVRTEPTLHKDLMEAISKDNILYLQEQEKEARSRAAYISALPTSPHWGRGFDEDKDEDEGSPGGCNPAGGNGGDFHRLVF
Summary of the method: as §1

UniProt Q9UGI0 = biological target: T4, UniProt Q9UGI0
T4 sequence (whole entry): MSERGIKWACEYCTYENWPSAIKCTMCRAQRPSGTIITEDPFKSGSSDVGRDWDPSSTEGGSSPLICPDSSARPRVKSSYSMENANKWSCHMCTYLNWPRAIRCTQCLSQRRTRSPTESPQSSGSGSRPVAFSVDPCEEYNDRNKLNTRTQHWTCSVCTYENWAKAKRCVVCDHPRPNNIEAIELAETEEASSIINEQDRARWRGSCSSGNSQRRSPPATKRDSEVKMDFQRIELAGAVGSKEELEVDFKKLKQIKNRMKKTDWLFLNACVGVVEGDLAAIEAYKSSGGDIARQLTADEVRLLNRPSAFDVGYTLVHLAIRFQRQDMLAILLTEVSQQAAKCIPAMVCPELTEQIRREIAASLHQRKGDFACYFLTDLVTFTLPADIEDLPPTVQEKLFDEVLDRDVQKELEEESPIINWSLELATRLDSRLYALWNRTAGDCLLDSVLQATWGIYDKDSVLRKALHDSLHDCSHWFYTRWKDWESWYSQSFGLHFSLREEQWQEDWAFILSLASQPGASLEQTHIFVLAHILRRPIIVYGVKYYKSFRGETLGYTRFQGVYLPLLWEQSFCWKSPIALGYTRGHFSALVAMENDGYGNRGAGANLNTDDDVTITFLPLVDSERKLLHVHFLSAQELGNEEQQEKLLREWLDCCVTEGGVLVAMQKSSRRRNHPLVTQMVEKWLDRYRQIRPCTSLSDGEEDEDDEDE
Summary of the method: as §1

YOD1 = biological target: T5, YOD1 (UniProt Q5VVQ6)
T5 sequence (whole entry): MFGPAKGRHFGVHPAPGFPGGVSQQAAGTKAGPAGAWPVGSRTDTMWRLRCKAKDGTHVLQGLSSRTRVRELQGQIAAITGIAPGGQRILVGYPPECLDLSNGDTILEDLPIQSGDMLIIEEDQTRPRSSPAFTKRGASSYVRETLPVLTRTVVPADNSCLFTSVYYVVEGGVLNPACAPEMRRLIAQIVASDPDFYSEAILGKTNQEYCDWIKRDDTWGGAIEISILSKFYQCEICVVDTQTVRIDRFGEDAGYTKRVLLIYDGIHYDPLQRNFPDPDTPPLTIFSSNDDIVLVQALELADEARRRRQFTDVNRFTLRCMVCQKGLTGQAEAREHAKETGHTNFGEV
Summary of the method: as §1

Measured: log2 ratio of Biotin-Ahx-Ub-VS probe labelling

Chain of UniProt O00507 (O00507 whole entry): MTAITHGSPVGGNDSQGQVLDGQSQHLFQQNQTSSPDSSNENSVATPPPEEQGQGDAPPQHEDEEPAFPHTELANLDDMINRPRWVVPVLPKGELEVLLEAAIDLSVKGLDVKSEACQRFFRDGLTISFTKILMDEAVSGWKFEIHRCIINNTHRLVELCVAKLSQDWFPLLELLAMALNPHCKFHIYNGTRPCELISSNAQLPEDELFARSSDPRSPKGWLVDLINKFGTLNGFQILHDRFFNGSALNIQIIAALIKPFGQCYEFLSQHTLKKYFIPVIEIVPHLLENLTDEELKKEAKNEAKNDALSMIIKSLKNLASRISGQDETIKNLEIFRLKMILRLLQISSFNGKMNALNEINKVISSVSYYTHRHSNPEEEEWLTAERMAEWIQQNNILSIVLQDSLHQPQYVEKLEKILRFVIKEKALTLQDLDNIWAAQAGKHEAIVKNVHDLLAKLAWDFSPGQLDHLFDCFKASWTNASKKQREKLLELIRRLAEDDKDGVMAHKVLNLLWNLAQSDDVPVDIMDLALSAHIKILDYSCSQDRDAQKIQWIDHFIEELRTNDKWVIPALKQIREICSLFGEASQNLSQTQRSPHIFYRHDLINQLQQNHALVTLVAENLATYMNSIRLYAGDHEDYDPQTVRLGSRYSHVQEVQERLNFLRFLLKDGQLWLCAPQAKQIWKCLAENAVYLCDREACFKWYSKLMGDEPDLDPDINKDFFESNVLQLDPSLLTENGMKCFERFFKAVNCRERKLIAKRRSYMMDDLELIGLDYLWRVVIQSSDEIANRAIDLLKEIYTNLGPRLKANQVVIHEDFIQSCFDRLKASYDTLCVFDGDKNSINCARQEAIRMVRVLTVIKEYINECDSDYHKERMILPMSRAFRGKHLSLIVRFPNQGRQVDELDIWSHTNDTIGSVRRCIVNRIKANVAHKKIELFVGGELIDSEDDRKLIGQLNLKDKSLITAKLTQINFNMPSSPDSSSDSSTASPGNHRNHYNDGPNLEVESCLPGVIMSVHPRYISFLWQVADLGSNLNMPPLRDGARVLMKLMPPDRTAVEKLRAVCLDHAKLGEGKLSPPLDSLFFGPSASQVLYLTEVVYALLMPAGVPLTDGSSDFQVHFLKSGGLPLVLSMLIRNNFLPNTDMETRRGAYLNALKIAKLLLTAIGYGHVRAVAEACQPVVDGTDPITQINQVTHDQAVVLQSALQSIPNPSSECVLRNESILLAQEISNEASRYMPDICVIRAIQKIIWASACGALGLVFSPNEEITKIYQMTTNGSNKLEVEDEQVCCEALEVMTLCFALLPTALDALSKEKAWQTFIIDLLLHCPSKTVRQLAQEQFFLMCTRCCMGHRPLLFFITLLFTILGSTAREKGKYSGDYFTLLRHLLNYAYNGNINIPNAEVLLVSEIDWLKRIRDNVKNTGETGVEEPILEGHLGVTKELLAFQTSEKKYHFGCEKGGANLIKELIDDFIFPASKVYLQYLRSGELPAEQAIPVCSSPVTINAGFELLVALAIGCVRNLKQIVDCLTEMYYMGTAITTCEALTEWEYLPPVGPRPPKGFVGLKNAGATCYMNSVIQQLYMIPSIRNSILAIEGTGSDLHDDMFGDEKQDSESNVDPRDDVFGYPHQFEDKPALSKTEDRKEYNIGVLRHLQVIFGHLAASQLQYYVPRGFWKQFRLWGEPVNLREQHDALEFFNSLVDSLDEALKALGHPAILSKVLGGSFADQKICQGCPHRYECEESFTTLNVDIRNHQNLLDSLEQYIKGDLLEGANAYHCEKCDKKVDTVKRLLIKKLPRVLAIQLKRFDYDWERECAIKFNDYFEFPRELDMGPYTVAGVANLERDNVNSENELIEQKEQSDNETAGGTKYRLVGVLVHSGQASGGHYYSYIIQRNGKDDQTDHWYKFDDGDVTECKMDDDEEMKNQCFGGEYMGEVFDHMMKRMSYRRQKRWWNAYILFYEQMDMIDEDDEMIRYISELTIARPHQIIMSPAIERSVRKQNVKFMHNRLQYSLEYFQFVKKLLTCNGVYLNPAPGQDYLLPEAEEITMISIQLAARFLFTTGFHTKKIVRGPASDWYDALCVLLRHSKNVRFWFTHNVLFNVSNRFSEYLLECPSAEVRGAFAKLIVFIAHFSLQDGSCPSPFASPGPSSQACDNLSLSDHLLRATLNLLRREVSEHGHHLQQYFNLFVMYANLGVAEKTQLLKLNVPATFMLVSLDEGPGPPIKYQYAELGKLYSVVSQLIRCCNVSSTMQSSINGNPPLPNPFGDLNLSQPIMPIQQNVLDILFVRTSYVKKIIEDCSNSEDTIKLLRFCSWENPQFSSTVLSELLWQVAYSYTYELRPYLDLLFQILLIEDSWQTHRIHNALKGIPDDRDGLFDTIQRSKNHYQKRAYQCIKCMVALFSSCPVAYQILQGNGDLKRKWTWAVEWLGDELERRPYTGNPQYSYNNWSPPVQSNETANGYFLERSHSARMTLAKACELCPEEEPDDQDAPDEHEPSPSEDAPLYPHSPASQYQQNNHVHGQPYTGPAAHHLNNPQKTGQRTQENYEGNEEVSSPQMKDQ
Chain of UniProt P51784 (P51784 whole entry): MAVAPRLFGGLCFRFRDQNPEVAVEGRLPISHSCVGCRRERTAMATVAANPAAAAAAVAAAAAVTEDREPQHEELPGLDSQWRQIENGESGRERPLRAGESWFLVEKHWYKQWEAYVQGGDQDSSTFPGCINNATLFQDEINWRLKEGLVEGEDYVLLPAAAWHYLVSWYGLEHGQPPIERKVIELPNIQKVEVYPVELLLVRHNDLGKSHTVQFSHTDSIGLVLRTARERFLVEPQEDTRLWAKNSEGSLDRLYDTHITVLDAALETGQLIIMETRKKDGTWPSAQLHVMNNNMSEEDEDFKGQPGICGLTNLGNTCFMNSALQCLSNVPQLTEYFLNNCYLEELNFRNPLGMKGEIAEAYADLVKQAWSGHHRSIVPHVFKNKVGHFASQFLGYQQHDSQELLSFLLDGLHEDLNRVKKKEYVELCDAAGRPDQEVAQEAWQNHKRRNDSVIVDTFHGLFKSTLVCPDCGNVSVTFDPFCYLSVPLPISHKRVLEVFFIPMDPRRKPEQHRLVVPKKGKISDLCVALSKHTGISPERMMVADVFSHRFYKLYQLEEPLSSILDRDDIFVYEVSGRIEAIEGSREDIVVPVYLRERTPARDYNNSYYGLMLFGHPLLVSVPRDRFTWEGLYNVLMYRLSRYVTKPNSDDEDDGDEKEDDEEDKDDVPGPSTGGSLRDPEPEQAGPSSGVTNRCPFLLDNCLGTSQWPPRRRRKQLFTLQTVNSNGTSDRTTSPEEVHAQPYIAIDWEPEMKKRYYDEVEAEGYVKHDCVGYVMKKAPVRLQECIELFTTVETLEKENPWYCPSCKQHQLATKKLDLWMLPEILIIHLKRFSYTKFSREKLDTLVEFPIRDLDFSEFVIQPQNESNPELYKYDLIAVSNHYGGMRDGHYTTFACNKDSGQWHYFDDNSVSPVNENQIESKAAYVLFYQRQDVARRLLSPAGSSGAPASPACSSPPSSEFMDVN
Chain of UniProt O00487 (O00487 whole entry): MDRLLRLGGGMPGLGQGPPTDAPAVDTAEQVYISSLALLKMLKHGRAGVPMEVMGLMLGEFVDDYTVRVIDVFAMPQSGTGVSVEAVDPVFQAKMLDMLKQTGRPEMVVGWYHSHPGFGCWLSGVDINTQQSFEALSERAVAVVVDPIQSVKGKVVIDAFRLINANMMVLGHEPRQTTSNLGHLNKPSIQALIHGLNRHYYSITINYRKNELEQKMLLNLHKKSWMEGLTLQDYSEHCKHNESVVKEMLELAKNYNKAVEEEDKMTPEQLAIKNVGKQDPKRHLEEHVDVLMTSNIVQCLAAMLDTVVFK

Cc1ccc(N(C(=O)CCl)C2C=CS(=O)(=O)C2)cc1 (centres undefined)
inactive: USP9X 0.0636 | UniProt O00487 0.0368 | UniProt O00507 0.428 | UniProt P51784 0.0438 | UniProt Q5T2D3 0.136 | UniProt Q8TE49 -0.0818 | UniProt Q9P2H5 -0.196 | UniProt Q9UGI0 -0.0234 | YOD1 0.412
